Reference: PubChem BioAssay (NCATS)
Results filed as inconclusive are left out. The source made the active and inactive calls. The call rests on the fitted dose curve.
On the % scale 0 is the no-effect control and ±100 the full control effect; potency means the concentration at half of the fitted maximal effect.

Assay: Validation screen for inhibitors of Lassa infection (AID 463096)
Conditions: Lassa virus infection, cell-based; series mostly up to 46.1 µM; activity change, negative = inhibition: at the top concentration
For `CCCNC(=O)NS(=O)(=O)c1ccc(Cl)cc1`, the “activity change, negative = inhibition” value was -4.13% (inactive). In the case of `CC(CN1c2ccccc2Sc2ccccc21)N(C)C` (stereo not drawn), the “activity change, negative = inhibition” value is reported as -47% (inactive). For `NNCCc1ccccc1`, the “activity change, negative = inhibition” value was 19.3% (inactive). For `CN1CCN(C2=Nc3ccccc3Oc3ccc(Cl)cc32)CC1`, the “activity change, negative = inhibition” value was -16.5% (inactive). For `Nc1nnc(-c2cccc(Cl)c2Cl)c(N)n1`, the “activity change, negative = inhibition” value was 26.3% (inactive). For `O=C(C1CCCCC1)N1CC(=O)N2CCc3ccccc3C2C1` (stereo not drawn), the “activity change, negative = inhibition” value was -0.301% (inactive). With `CC(=O)Nc1nnc(S(N)(=O)=O)s1` the “activity change, negative = inhibition” value was -15.1% (inactive). With `COc1ccccc1OCC(O)CN1CCN(CC(=O)Nc2c(C)cccc2C)CC1` (stereo not drawn) the “activity change, negative = inhibition” value was -0.707% (inactive). In the case of `C[C@](N)(Cc1ccc(O)c(O)c1)C(=O)O`, the “activity change, negative = inhibition” value is reported as 35.4% (inactive). With `CC(C)[N+](C)(CCOC(=O)C1c2ccccc2Oc2ccccc21)C(C)C` the “activity change, negative = inhibition” value was -3.02% (inactive). With `O=c1n(CCCN2CCN(c3cccc(Cl)c3)CC2)nc2ccccn12` the “activity change, negative = inhibition” value was 1.15% (inactive). With `N[C@@H]1CONC1=O` the “activity change, negative = inhibition” value was 1.69% (inactive). With `Cc1cccc(C)c1OCC(C)N` (stereo not drawn) the “activity change, negative = inhibition” value was 30.4% (inactive). In the case of `Cc1ccccc1C(OCCN(C)C)c1ccccc1` (stereo not drawn), the “activity change, negative = inhibition” value is reported as -38.7% (inactive). For `CN1CCN(C2=Nc3cc(Cl)ccc3Nc3ccccc32)CC1`, the “activity change, negative = inhibition” value was -22.7% (inactive). In the case of `O=C(c1ccccc1)c1ccc2n1CCC2C(=O)O` (stereo not drawn), the “activity change, negative = inhibition” value is reported as 4.5% (inactive). For `CC[N+](C)(C)c1cccc(O)c1`, the “activity change, negative = inhibition” value was -14.6% (inactive). With `CCCN1C[C@H](CSC)C[C@@H]2c3cccc4[nH]cc(c34)C[C@H]21` the “activity change, negative = inhibition” value was -13.4% (inactive). For `CN(C)CC[C@@H](c1ccc(Br)cc1)c1ccccn1`, the “activity change, negative = inhibition” value was -23.9% (inactive). For `CC(=O)N[C@@H](CS)C(=O)O`, the “activity change, negative = inhibition” value was 8.91% (inactive). For `O=C1CCC(N2C(=O)c3ccccc3C2=O)C(=O)N1` (stereo not drawn), the “activity change, negative = inhibition” value was -35.3% (inactive). For `CCOC(=O)c1ncn2c1CN(C)C(=O)c1cc(F)ccc1-2`, the “activity change, negative = inhibition” value was 7.31% (inactive). With `CC1=C(/C=C/C(C)=C/C=C/C(C)=C/C(=O)Nc2ccc(O)cc2)C(C)(C)CCC1` the “activity change, negative = inhibition” value was -44% (inactive). For `CC(C)NCC(O)COc1ccc(CCOCC2CC2)cc1` (stereo not drawn), the “activity change, negative = inhibition” value was 23.8% (inactive). For `CC1=NS(=O)(=O)c2cc(Cl)ccc2N1`, the “activity change, negative = inhibition” value was 61.5% (inactive). For `CN/C(=C\[N+](=O)[O-])NCCSCc1ccc(CN(C)C)o1`, the “activity change, negative = inhibition” value was -7.84% (inactive). For `Cc1oncc1C(=O)Nc1ccc(C(F)(F)F)cc1`, the “activity change, negative = inhibition” value was -49.4% (inactive). For `CC(C(=O)O)c1cccc(C(=O)c2ccccc2)c1` (stereo not drawn), the “activity change, negative = inhibition” value was 16.8% (inactive). With `CNC1(C)C2CCC(C2)C1(C)C` (stereo not drawn) the “activity change, negative = inhibition” value was 30.4% (inactive). With `CCN(CC)CCNC(=O)c1cc(Cl)c(N)cc1OC` the “activity change, negative = inhibition” value was 12.8% (inactive). In the case of `CCN(CC)C(=S)SSC(=S)N(CC)CC`, the Potency is reported as 10 µM (active). In the case of `NC12CC3CC(CC(C3)C1)C2`, the “activity change, negative = inhibition” value is reported as 34.3% (inactive). With `CC(C)NCC(O)c1ccc(O)c(O)c1` (stereo not drawn) the Potency was “inactive”.
